Screening results (PubChem)
TAG inh – reduces triacylglycerol accumulation in H9c2 cells | Nile Red lipid (TAG) fluorescence; cells loaded with 200 µM oleic acid | inhibition, % at 12.5 µM | 230,000 tested, 0.66% active | AID 651582;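 active = pattern-corrected inhibition of lipid staining of at least 50% with the nuclear-stain viability signal not falling by more than 50%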
MPTP inh – inhibitors of mitochondrial permeability transition pore. isolated mouse mitochondria, Ca2+ swelling absorbance, 30 min. inhibition, % at 10 µM. 360,000 tested, 1.4% active. AID 602449;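 active = inhibition of 50% or more, scaled per plate between neutral and stimulator controls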
aDG glyco act – increases alpha dystroglycan glycosylation. Pro5-aDG cells, alpha-DG glycosylation AlphaScreen (IIH6); 0% Pro5, 100% B10-LARGE cell signal. activation, % at 10 µM. 360,000 tested, 0.22% active;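 active = activation of at least 8% versus controls, or a plate z-score of at least 8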;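 note: Pro5 are CHO cells carrying HIG-tagged alpha-DG that lacks glycosylation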
NadD inh – blocks S. aureus nicotinate mononucleotide adenylyltransferase | purified NadD enzyme, colorimetric absorbance read-out | inhibition, % at 20 µM | 360,000 tested, 0.78% active | AID 602399; in the data active = inhibition above about 26%
NadD conf – confirmation of Staphylococcus aureus NadD inhibitors | 2,000 tested, 13% active | shares compounds with NadD inh | purified S. aureus NadD, colorimetric enzyme assay | inhibition, % at 20 µM; in the data active = inhibition mostly above about 42%, no sharp cut-off; inactive = mostly below about 42%
Each line names hits and unclear results; the compound was inactive in the other large screens (follow-up assays come after a bar, where shown). Hits are enriched below; roughly 2.7% of the tested compounds scored in any of these assays.

CN(C)S(=O)(=O)c1ccc(NC(=O)CSc2nnc(-c3ccco3)n2N)cc1	none
Cc1sc(NC(=O)Cc2ccc3c(c2)OCO3)nc1-c1ccc2c(c1)CCN2C(=O)c1ccc(F)cc1	NadD inh 35 (no result: TAG inh) | NadD conf inactive
Cc1nn(-c2ccccc2)c(C)c1/C=N/NC(=O)c1cc(-c2ccccc2)n[nH]1	TAG inh 56
COc1ccc(-c2noc(-c3ccc4c(c3)OCO4)n2)cc1	none
CCOc1ccc(C2SCC(=O)N2c2c(C)n(C)n(-c3ccccc3)c2=O)cc1 (configuration not stated)	none
Cc1nonc1NC(=O)CSc1nc2cc(Cl)ccc2c2c1CCCC2	NadD inh 30.4 (no result: TAG inh) | NadD conf inactive
O=C(CSc1nnc(Cn2nnc3ccccc32)o1)Nc1cccc(Cl)c1	none
CCOc1ccc(C2=C(C=Nc3c(C)n(C)n(-c4ccccc4)c3=O)C(c3ccc(F)cc3)c3ccccc3O2)cc1 (configuration not stated)	NadD inh 45.6 | NadD conf inactive
COc1ccccc1/C=N/NC(=O)c1ccc(CN2C(=O)c3cccc4cccc2c34)cc1	NadD inh 35.4 | NadD conf inactive
Cc1ccc(S(=O)(=O)NCC2CCC(C(=O)NC3CCCCC3)CC2)cc1 (configuration not stated)	none (no result: TAG inh)
CCOc1cccc(-c2c(C(=O)N/N=C/c3ccc(Br)cc3)nnn2-c2nonc2N)c1	none (no result: TAG inh)
CCOC(=O)NCCOC(=O)Nc1ccc(Cl)cc1	none (no result: TAG inh)
CCNC(=O)OCc1cn(-c2ccc(Cl)cc2)nn1	none
Cc1ccccc1COc1ccc(/C(O)=C2/C(=O)C(=O)N(CCCn3ccnc3)C2c2ccco2)cc1 (configuration not stated)	NadD inh 31 (no result: TAG inh) | NadD conf 53
CCC(CNc1cc(OC)cc2cccnc12)NC1CCCCC1 (configuration not stated)	aDG glyco act 7.1 (no result: TAG inh)
COc1cc([N+](=O)[O-])ccc1NC(=O)Nc1ccc2c(c1)OCCO2	none
NC(=O)c1ccccc1NS(=O)(=O)c1cccs1	none
CN(CC(=O)Nc1ccc(S(=O)(=O)N2CCCC2)cc1)Cc1ccc(Cl)cc1Cl	none (no result: TAG inh)
COc1ccc(N2CSC3=C(C#N)C(c4cccs4)CC(=O)N3C2)cc1 (configuration not stated)	none
CCOC(=O)C1=C(N)n2c(s/c(=C/c3ccco3)c2=O)=C(C(=O)OC)C1c1ccco1 (configuration not stated)	NadD inh 31 (no result: TAG inh) | NadD conf inactive
Cc1sc(NC(=O)Cc2ccc3c(c2)OCO3)nc1-c1ccc2c(c1)CCN2C(=O)c1ccccc1F	NadD inh 37 (no result: TAG inh) | NadD conf inactive
CCc1ccccc1N(C(=O)c1snc(C(N)=O)c1N)C(C(=O)NCC1CCCO1)c1c[nH]c2ccccc12 (configuration not stated)	none (no result: TAG inh)
Cc1ccc(-n2cccc2/C=C2\C(=N)N3N=C(c4ccco4)SC3=NC2=O)cc1	NadD inh 47
CC(C)(C)OC(=O)N1Cc2ccccc2C[C@H]1C(=O)NCC(=O)NC1CCCCC1	none (no result: TAG inh)
CCCOc1ccc(C(=O)N/N=C/c2ccc(-c3ccc(S(=O)(=O)Nc4ncccn4)cc3)o2)cc1	NadD inh 32 (no result: TAG inh) | NadD conf 49
Cc1cc2cc(CNS(=O)(=O)c3ccc4ccccc4c3)ccc2n1C	NadD inh 35 | NadD conf inactive
N=c1n(CC(=O)c2ccc(Br)s2)c2ccccc2n1Cc1ccccc1	TAG inh 53
COc1cc(NC(=O)c2cc(Cl)ccc2Cl)ccc1-c1cc2ccccc2oc1=O	none (no result: TAG inh)
Oc1ccc(/C=N/Nc2ccnc3cc(Cl)ccc23)c(O)c1O	NadD inh 59 (no result: TAG inh)
Cc1ccc(S(=O)(=O)c2ccc([N+](=O)[O-])o2)cc1	TAG inh 76.7
COc1cccc(-c2nc(N3CCN(c4ccccc4)CC3)c3ccccc3n2)c1O	NadD inh 30.9 (no result: TAG inh) | NadD conf inactive
Cc1ccccc1OCC(O)CN1CCN(CCN2C(=O)c3cccc4cccc(c34)C2=O)CC1 (configuration not stated)	none
CN(C)S(=O)(=O)c1cccc(-c2nn(-c3ccccc3)cc2/C=C(\C#N)c2nc3ccccc3[nH]2)c1	NadD inh 37 (no result: TAG inh) | NadD conf inactive
O=C(/C=C/c1cc[n+](CC(=O)c2ccc3cccc4c3c2CC4)cc1)c1ccc2cccc3c2c1CC3	NadD inh 83
Nc1ncnc2c(C3OC(CO)C(O)C3O)scc12 (configuration not stated)	none
COc1cc(/C=C2\SC(=O)N(CC(=O)Nc3cccc(C)c3)C2=O)cc([N+](=O)[O-])c1O	NadD inh 40.8 (no result: TAG inh) | NadD conf inactive
Cc1ccccc1P(=O)(c1ccccc1)c1ccccc1C	none
O=C(Nc1cc(Br)ccc1O)c1cc(-c2ccco2)on1	NadD inh 29 (no result: TAG inh) | NadD conf inactive
COc1cc(/C=N/NC(=O)Cn2nc([N+](=O)[O-])cc2C)cc(Br)c1OCc1ccccc1	NadD inh 35.1 | NadD conf inactive
CC1(C)CC(=O)c2c(nc(SCC(=O)Nc3nsc(-c4ccccc4)n3)c(C#N)c2-c2ccccc2)C1	NadD inh 39 | NadD conf inactive
COc1ccc(C(CNC(=O)c2c(C)nn(Cc3ccc(C)cc3)c2Cl)N2CCOCC2)cc1 (configuration not stated)	none
Cc1ccccc1C1C(C#N)=C2N=C(N)c3c(sc4c3CCCCC4)N2C2=C1C(=O)CCC2 (configuration not stated)	NadD inh 42.9 | NadD conf inactive
Cc1cc(C)n2nc(C(=O)N/N=C/c3ccccc3Cl)nc2n1	none
COc1ccc(-c2nn(-c3ccccc3)cc2C(=O)N/N=C/c2ccc([N+](=O)[O-])o2)cc1	NadD inh 30.7 | NadD conf inactive
COc1ccccc1/C=N/NC(=O)c1nnn(-c2nonc2N)c1CSC1=NCCS1	none (no result: TAG inh)
C/C(Nc1ccc(Cl)cc1)=C1/CCOC1=O	none
CC(C)CCNC(=O)Nc1ccc2c(c1)N(C)C(=O)CS2	none
